Bioassay records: PubChem BioAssay, National Center for Advancing Translational Sciences (NCATS)
Shown are actives, neighbours in structure and some others; about 12% of the full set was active somewhere.
SARS PLpro yeast = qHTS of Yeast-based Assay for SARS-CoV PLP. AID 485353, 2010. 0.19% of 330,000 active. Potency, µM (top dose mostly 32.9 µM), actives largely listed as activators. S. cerevisiae expressing SARS-CoV PLpro, growth rescue; calls by dose curve; also: nearly all actives have a fitted effect of over 55% in size
Pf growth 96h = Primary qHTS for delayed death inhibitors of the malarial parasite plastid, 96 hour incubation; P. falciparum luciferase reporter growth, 96 h; Potency, µM (top dose mostly 28.7 µM), usual class: inhibitors; AID 504834, 2011; 6.9% of 320,000 active
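96 h incubation, 37 C, 5% CO2, of luciferase-reporter P. falciparum-infected RBCs (2% hematocrit, 0.05% parasitemia final) with test compounds; endpoint luminescence.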
Sm TGR block = qHTS Assay for the Inhibitors of Schistosoma Mansoni Peroxiredoxins | Schistosoma mansoni thioredoxin glutathione reductase (TGR), Q962Y6 | purified TGR, DTNB reduction, TNB absorbance 405 nm | Potency, µM (titrated, usually from 114 µM), actives largely listed as inhibitors | 3% of 360,000 active | AID 485364, 2010; also: nearly all actives have a fitted effect of over 60% in size
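First, TGR (20 nM dispensed) and NADPH were mixed with compound. Second, a 15 min room-temperature incubation followed. Third, further NADPH and then DTNB were added to start the reaction. Finally, TNB absorbance was monitored kinetically.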
Pf growth 48h = Primary qHTS for delayed death inhibitors of the malarial parasite plastid, 48 hour incubation | P. falciparum luciferase growth in erythrocytes, 48 h | Potency, µM (highest dose often 28.7 µM), hits mostly inhibitors | 5.9% of 310,000 active
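In quantitative HTS format, infected erythrocytes bearing luciferase-reporter parasites were treated for a single generation at 37 C. Luminescence after adding detection reagent served as the growth measure.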
A number is an active result; i = inactive; ? = inconclusive; nt = no result given; [ ] = dose if it differs, or a comment. Unless noted, calls follow the shape of the dose curve; as a rule, active = well fitted curve in the direction sought with a large enough effect; inconclusive = small, poorly fitted or top-dose-only effect, or another doubt; inactive = no such curve, though single readings can be large; an effect the other way counts as inactive or inconclusive.

SMILES | SARS PLpro yeast | Pf growth 96h | Sm TGR block | Pf growth 48h
CC(=O)Nc1cccc(NC(=O)c2cc(-c3cccnc3)nc3ccc(Cl)cc23)c1 | i | i | nt | ?
COc1ccc(NC(=O)c2ccc(S(=O)(=O)N3CCCC3)cc2)cc1OC | i | ? | i | ?
Cc1ccc(C)c(NC(=O)CN(C)C(=O)c2cccc(S(=O)(=O)N(C)C)c2)c1 | i | i | i | ?
O=C(Nc1cccc(N2C(=O)C=CC2=O)c1)c1cccs1 | i | i | 0.398µM | i
CC[n+]1c(/C=C2\C=C(C)CC(C)C2)sc2ccccc21 (centres undefined) | i | ? | 39.8µM | ?
COC(=O)C1=C(c2ccc(OCc3ccccc3)cc2)C[C@@H]2CC[C@H]1N2C(=O)NCCCc1ccccc1 | i | ? | i | ?
COc1ccc(/C=C2\SC(=Nc3ccccc3)NC2=O)cc1 | i | ? | i | ?
Cc1[nH]c2ccccc2c1SCc1nnc(SCc2ccccc2)n1C | i | ? | ? | ?
c1ccc(COC2CCCN(Cc3nc(-c4cccs4)no3)C2)nc1 (centres undefined) | i | i | i | i
O=C(COc1ccccc1[N+](=O)[O-])Nc1ccc(N2CCN(C(=O)c3cccs3)CC2)cc1 | i | i | i | 10.4µM
CN(Cc1c(F)cccc1Cl)C(=O)c1ccc(NC(=O)CC2SC(N3CCCC3)=NC2=O)cc1 (centres undefined) | i | ? | i | 10µM
CCc1ccc(NC(=O)C(C)Sc2ccc(S(=O)(=O)N3CCN(C)CC3)cn2)cc1 (centres undefined) | i | i | i | ?
Cc1nc(NC(=O)c2ccccc2)sc1-c1csc(Nc2cccc(F)c2)n1 | i | 4.7µM | i | ?
Cc1ccc(N2C(=O)C3N=NN(CC(=O)N4N=C(c5ccccc5)CC4c4ccccc4)C3C2=O)cc1 (centres undefined) | i | i | i | 12µM
Cc1ccccc1N(C(=O)c1snc(C(N)=O)c1N)C(C(=O)NCC1CCCO1)c1ccc(N(C)C)cc1 (centres undefined) | i | ? | i | 1.65µM
Cc1ccc2c(Cl)cc(Cl)c(OCC(=O)Nc3cc(S(=O)(=O)N(C)C)ccc3C)c2n1 | i | 12µM | i | ?
COc1ccc(Nc2nnc(SCC(=O)c3cc4ccccc4o3)s2)cc1 | i | ? | i | i
CC(C)OCCCn1c(SCc2cccc(Br)c2)nc2c(sc3ccccc32)c1=O | nt | nt | i | nt
COc1ccc(CN(C)C(=O)CCc2ccc(S(=O)(=O)N3CCCCCC3)cc2)c(OC)c1 | i | ? | i | 13µM
COc1cc2cc(CN(CCc3ccccc3C)C(=S)NCCCN3CCOCC3)c(=O)[nH]c2cc1OC | i | i | i | 7.38µM
O=[N+]([O-])c1ccc2nc(-c3ccncc3)[nH]c2c1 | i | 5.22µM | i | 2.08µM
CCCN1C(=O)/C(=C/c2ccco2)SC1=Nc1ccc(OC)cc1 | i | ? | 50µM | 10µM
Cc1nn(-c2ccccc2)c(Cl)c1C(=O)NCCCCNC(=O)c1c(C)nn(-c2ccccc2)c1Cl | i | nt | i | 13µM
O=C(Cn1cnc2ccccc2c1=O)N1CCN(Cc2ccc3c(c2)OCO3)CC1 | i | ? | i | nt
CCCCCCC(=O)Nc1nc(C)c(-c2csc(Nc3cc(Cl)ccc3C)n2)s1 | i | ? | i | ?
SMILES | SARS PLpro yeast | Pf growth 96h | Sm TGR block | Pf growth 48h
Cc1ccc(C(C)NC(=S)NC2CCCCC2)cc1C (centres undefined) | i | 10µM | i | 10µM
Cc1oc(-c2ccccc2Cl)nc1CN1CCCCC1c1cccnc1 (centres undefined) | i | ? | i | 11.7µM
CCOc1ccc(NS(=O)(=O)c2ccc(-c3cc(C)no3)s2)cc1 | nt | nt | i | nt
COc1cc(C(=O)NC(c2ccc(Cl)cc2)c2cc(Cl)c3cccnc3c2O)cc(OC)c1OC (centres undefined) | nt | nt | i | nt
C=CCNC(=S)N1CCN(c2ccc([N+](=O)[O-])cc2)CC1 | i | ? | i | 1.7µM
FC(F)(F)c1cccc(Cc2noc(CN3CCCCC3c3ccccn3)n2)c1 (centres undefined) | i | ? | i | ?
O=c1/c(=C/c2ccco2)sc2n1CN(c1cccc(Br)c1)CN=2 | i | ? | 25µM | nt
CCN1C(=O)c2ccccc2S(=O)(=O)c2ccc(C(=O)NC(C)C)cc21 | i | ? | i | i[0.00184 µM]
CC1CC(C)CN(C(C)C(=O)Nc2cc(S(=O)(=O)N3CCCCC3)ccc2Cl)C1 (centres undefined) | i | nt | nt | nt
CCCOc1cccc(NC(=O)c2c(-c3ccccc3Cl)noc2C)c1 | nt | nt | i | nt
CC12CC3CC(C)(C1)CC(C(=O)NCc1cccnc1)(C3)C2 | i | 3.7µM | i | i
